High-throughput results deposited in PubChem by National Center for Advancing Translational Sciences (NCATS).
In the library only some 19% were active in any assay of this set; here they are far more common.
TDP1 cell noCPT: qHTS for Inhibitors of human tyrosyl-DNA phosphodiesterase 1 (TDP1): qHTS in cells in absence of CPT; DT40 Tdp1-/- hTDP1 cells, no CPT, ATP luminescence, 48 h; Potency, µM (highest dose often 46.2 µM), for the others: top-dose activity change, negative = growth inhibition, most hits filed as inhibitors; 420,000 tested, 15% active; also: potency is read from the fitted curve at half-maximal effect; nearly all actives have a fitted effect of over 55% in size
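Stably hTDP1-transfected Tdp1-null chicken DT40 cells were treated with library compounds minus camptothecin and grown for at least 48 hr at 37 °C, after which cellular ATP was quantified by luminescence.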
TDP1 cell CPT: DT40-hTDP1 cell growth loss with CPT. chicken DT40 Tdp1-/-;hTDP1 cells + 20 nM CPT, ATP luminescence, 48 h. Potency, µM (doses to about 46.2 µM), without a hit: top-dose activity change, negative = growth inhibition, hits mostly inhibitors. 420,000 tested, 12% active; also: potency is read from the fitted curve at half-maximal effect; nearly all actives have a fitted effect of over 55% in size
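Chicken DT40 Tdp1-/- cells stably complemented with human TDP1 were seeded at 400 cells/well in medium containing 20 nM camptothecin, exposed to pin-transferred compounds, and grown at 37 °C for at least 48 hr. Viability was read as ATP luminescence.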
HT1080 IDH1KD tx: HT-1080 IDH1 knockdown cell toxicity (counter line) | 360,000 tested, 2% active | AID 686971 | HT-1080 IDH1 knockdown viability, ATP luminescence, 48 h | Potency, µM (series often up to 46.1 µM), inactives show top-dose activity, negative = toxicity, usual class: cytotoxic;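 also: potency is read from the fitted curve at half-maximal effect; 0% = DMSO wells and -100% = cell-free medium wells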
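% activity derives from luminescence (CellTiter-Glo), normalised to DMSO and no-cell wells. HT-1080-IDH1KD cells, 750/well, had 48 h compound exposure at 37 °C.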
uPA surface inh: cell surface uPA generation inhibition | cell surface uPA generation assay, qHTS | Potency, µM (doses to about 38.3 µM), for inactives: top-dose activity change, negative = inhibition, actives largely listed as inhibitors | 330,000 tested, 0.31% active | AID 540303; active = well fitted inhibition curve with a large enough effect; inconclusive = small, poorly fitted or top-dose-only effect; inactive = no such curve, though single readings can be large or run the other way; tested in mouse RAW 264.7 cells; also: potency is read from the fitted curve at half-maximal effect; nearly all actives have a fitted effect of over 55% in size
IL1B secr inh: inhibitors of inflammasome signaling (IL-1 beta secretion) | THP-1 LPS/ATP IL-1B secretion, AlphaLISA, 16 h; hits give low values | activity change, % at 57.5 µM | 360,000 tested, 4.7% active; in the data active = activity change below about -50%; inconclusive = mostly about -30% to -49%
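Secreted IL-1B measured by AlphaLISA bead assay after 16 h compound exposure of THP-1 cells; compounds (final up to 57.5 uM) added 1 h before LPS (250 ng/mL) and ATP (1.25 mM) stimulation; lower signal means less secretion.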
HT1080-NT tox: kills 2HG-producing HT-1080-NT fibrosarcoma cells. 360,000 tested, 1.6% active. Potency, µM (titrated, usually from 46.1 µM), for the others: top-dose activity, negative = less viability, hits mostly cytotoxic. HT-1080-NT fibrosarcoma viability, CellTiter-Glo ATP luminescence, 48 h;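 also: NT is the 2HG producing partner of a matched IDH1 knockdown line; potency is read from the fitted curve at half-maximal effect; 0% = DMSO-treated cells and -100% = media-only wells without cells; nearly all actives have a fitted effect of over 55% in size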
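Read-out is CellTiter-Glo luminescence after 10 minutes at room temperature, following 48 hours' compound treatment of HT-1080-NT cells (750 cells/well, RPMI, 5% FBS, 37 degrees C).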
Starred values were filed as active, the others as inactive; u = inconclusive; x = no result shown; ! = a repeat was not active; [ ] = remark or other dose. Unless noted, calls follow the shape of the dose curve; as a rule, active = well fitted curve in the direction sought with a large enough effect; inconclusive = small, poorly fitted or top-dose-only effect, or another doubt; inactive = no such curve, though single readings can be large; an effect the other way counts as inactive or inconclusive. Unless noted, % is scaled to controls: 0 for no effect and ±100 for the full control effect.

SMILES	TDP1 cell noCPT	TDP1 cell CPT	HT1080 IDH1KD tx	uPA surface inh	IL1B secr inh	HT1080-NT tox
CN(C)CCCNc1c2c(nc3cc(-c4cccc(F)c4)nn13)CCC2	9.0%	18.6%	9.4%	-2.4%	79.5	-12.7%
CN(C(=O)CSc1nc2ccccc2n1CC(=O)N(C)C1CCCCC1)c1ccccc1	18.4µM*	u	x	x	x	x
Cn1c(CNC(=O)c2ccccc2F)nnc1SCc1ccc(Cl)cc1	-9.6%	-9.9%	8.0%	3.3%	10.7	8.3%
CCNC(=S)N1CCN(c2nc(-c3cccc(OC)c3)cs2)CC1	14.6µM*	10.3µM*	u	8.0%	4.7	-19.3%
Cc1csc(CN(C)C(=O)CC2C(=O)NCCN2Cc2ccc(F)cc2Cl)n1 (stereo not drawn)	10.3%	-21.3%	15.6%	-0.8%	15.0	7.8%
CCCCN(C(=O)c1cccc(-n2cnnn2)c1)c1c(N)n(CCCC)c(=O)[nH]c1=O	1.5%	4.3%	4.2%	x	29.0	4.7%
O=C(N/N=C/c1ccsc1)c1cc(-c2ccncc2)nc2ccccc12	3.26µM*	3.66µM*	u	-11.6%	3.9	4.61µM*
C/C(=N\NC(=S)NCCc1ccccc1)c1ccc(Cl)cc1	u	u	-18.5%	-0.1%	0.0	-4.2%
C=C1C(=O)[C@]23C[C@H]1CC[C@H]2[C@]1(C)[C@@H](O)CC[C@@](C)(C(=O)O)[C@H]1C[C@@H]3O	2.91µM*	2.31µM*	u	x	-75.2*	u
Cc1ccccc1-c1nccc(NCCN2CCOCC2)n1	8.4%	-5.7%	x	x	x	x
Clc1ccccc1Nc1nc(-c2cccnc2)cs1	u	-1.0%	-20.5%	-4.1%	-86.7*	-24.0%
O=C(Nc1nc(=O)c2ccccc2s1)c1ccc(F)cc1	-5.2%	-28.1%	1.41µM*	u	-99.3*	15.8µM*
Cc1ccc(-n2nc(CO)c(C(=O)NCc3cccs3)n2)cc1C	-15.3%	-24.6%	x	x	x	x
CC(C)CNC(=S)N1CCN(c2nc(-c3ccc(Cl)cc3)cs2)CC1	16.4µM*	u	u	-2.8%	-68.7*	u
O=S(=O)(c1ccccc1)N(Cc1nc(-c2ccccc2)no1)C1CCCCC1	20.6µM*	u	-0.7%[9.24 µM]	-4.7%	-7.7	-9.3%
O=C(c1ccco1)N1CCN(Cc2cccc([N+](=O)[O-])c2)CC1	3.1%	-21.8%	2.9%	18.5%	-15.7	13.0%
Cc1ccccc1CN1CCc2cc([N+](=O)[O-])ccc21	18.4µM*	u	-13.3%	2.0%	-12.7	-1.7%
CC(=O)Nc1ccc(S(=O)(=O)NCC(=O)OCC(=O)NCCc2ccccc2)cc1	-0.3%	20.6%	0.3%	x	-7.7	-4.7%
CC(C)C[C@@H](CN1CCC[C@H]1CN1C(=O)C(=O)NC[C@@H]1Cc1ccc(O)cc1)N1C[C@H](Cc2ccc(O)cc2)N(CC2CCCCC2)C(=O)C1=O	-2.4%	-0.3%	-22.3%	x	0.0	u
O=C(NCC1(c2ccccc2)CCCC1)c1ccccc1Br	u	16.4µM*	-25.4%	1.8%	0.0	1.8%
CCN(Cc1nc2cc(Cl)ccc2c(=O)[nH]1)C(=O)CN1C(=O)NC2(CCCCC2C)C1=O (stereo not drawn)	-13.5%	-12.2%	0.3%	-5.9%	7.2	0.1%
O=C(Oc1ccc(NC(=O)c2cc3c(cc2Br)OCO3)cc1)c1ccccc1	-24.9%	-11.2%	1.7%	-6.6%	3.7	0.0%
CCOC(=O)C(=NC(C)CC)NNc1ccc(Br)cc1 (stereo not drawn)	u	u	u	3.5%	16.3	16.4µM*
CCC(C(=O)Nc1ccc(C(=O)OC)cc1)n1c(=O)c(-c2ccccc2NC(C)=O)nc2ccccc21 (stereo not drawn)	3.26µM*	14.6µM*	x	x	x	x
O=C(Cc1ccc(Br)cc1)Nc1ncc([N+](=O)[O-])s1	13µM*	u	u	7.5%	-53.8*	u
SMILES	TDP1 cell noCPT	TDP1 cell CPT	HT1080 IDH1KD tx	uPA surface inh	IL1B secr inh	HT1080-NT tox
COc1ccc(C2c3c(-c4ccccc4O)n[nH]c3C(=O)N2CCc2ccc(OC)c(OC)c2)cc1 (stereo not drawn)	23.1µM*	20.6µM*	u	-8.6%	-51.4*	-26.3%
CN1C(c2ccc(F)cc2)=CS/C1=C(\C#N)c1nnc2n1-c1ccccc1SC2	-14.9%	u	u	-25.5%	-78.6*	-26.2%
CC(C)C[C@H]1CN([C@@H](Cc2ccccc2)CN2CCC[C@@H]2CN2C(=O)C(=O)NC[C@@H]2Cc2ccc(O)cc2)C(=O)C(=O)N1CC1CCCCC1	u	-22.9%	9.4%	x	-23.1	4.4%
CCN(CC)C(=O)C1=C(C)Nc2nc3ccccc3n2C1c1cccc(OC)c1 (stereo not drawn)	u	u	11.1%	-2.2%	u	0.0%
CCOc1ccc(-n2cc(-c3ccccc3)c3c(NCCc4ccccc4)ncnc32)cc1	23.1µM*	u	x	x	x	x
Cc1nc(NCc2cccc3c2OCO3)sc1-c1ccn(CC2CCCN(C)C2)n1 (stereo not drawn)	-7.5%	-4.7%[9.04 µM]	x	x	x	x
O=C(Cn1c(-c2cscn2)nc2ccccc21)Nc1ccccc1F	u	7.94µM*	u	x	-5.1	-7.2%
COc1cccc(-c2nc(CS(=O)(=O)CC(=O)Nc3c(C)cc(C)cc3C)c(C)o2)c1	23.1µM*	18.4µM*	x	x	x	x
CCCOc1ccc(C(=O)Nc2cccnc2)cc1	u	u	u	-2.4%	-19.4	u
O=c1c2sccc2nc(SCc2ccc([N+](=O)[O-])cc2)n1Cc1ccccn1	16.4µM*	u	-11.2%	-6.9%	u	-14.0%
COc1ccc(C(C)=O)cc1CC(=O)NC1CCCCCC1	-22.5%	-19.4%	3.9%	-0.2%	2.1	5.2%
CCOC(=O)NC1(NCC(C)C)Oc2ccccc2O1	-24.7%	u	-28.7%	x	26.9	u
COc1cc(C(=O)O[C@H]2C/C(C)=C/CC[C@@]3(C)O[C@@H]3[C@H](O)[C@@H]2C(C)C)cc(OC)c1OC	23.1µM*	16.4µM*	-0.5%	-9.2%	0.0	-15.0%
Cc1cc(C(=O)NNc2ccccc2F)no1	-29.2%	-23.8%	2.59µM*	3.7%	2.7	5.17µM*
CCc1ccc(NC(=O)N2CCN(Cc3cc(=O)n4nc(-c5ccccc5OC)sc4n3)CC2)cc1	14.6µM*	u	x	x	x	x
